WRN helicase inh: qHTS for Inhibitors of WRN Helicase. WRN helicase unwinding, fluorescent forked duplex, kinetic. AID 651768, 2012. 0.46% of 360,000 active. Bifunctional 3'-5' exonuclease/ATP-dependent helicase WRN (Homo sapiens), Q14191. Potency, µM (top dose mostly 114 µM), for inactives: at the top dose activity change, negative = inhibition, usual class: inhibitors; note: potency is the fitted concentration of half-maximal effect; % is set by controls: 0 for no effect and ±100 for the full control effect; nearly all actives have a fitted effect of over 55% in size
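Kinetic fluorescence helicase assay: unwinding of a quenched forked DNA duplex (100 nM final) with 2 mM ATP final raises red fluorescence (525/598 nm). Compounds sat 15 min at room temperature with 20 nM WRN beforehand.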
Pol kappa inh-1: qHTS for Inhibitors of Polymerase Kappa; AID 588579, 2011; 0.53% of 400,000 active; purified Pol kappa, fluorescent DNA synthesis assay, 10 min; Potency, µM (top dose mostly 107 µM), inactives show top-dose activity, negative = inhibition, most hits filed as inhibitors; note: potency is the fitted concentration of half-maximal effect; % is set by controls: 0 for no effect and ±100 for the full control effect
Target sequence (Q9UBT6 whole entry, looked up): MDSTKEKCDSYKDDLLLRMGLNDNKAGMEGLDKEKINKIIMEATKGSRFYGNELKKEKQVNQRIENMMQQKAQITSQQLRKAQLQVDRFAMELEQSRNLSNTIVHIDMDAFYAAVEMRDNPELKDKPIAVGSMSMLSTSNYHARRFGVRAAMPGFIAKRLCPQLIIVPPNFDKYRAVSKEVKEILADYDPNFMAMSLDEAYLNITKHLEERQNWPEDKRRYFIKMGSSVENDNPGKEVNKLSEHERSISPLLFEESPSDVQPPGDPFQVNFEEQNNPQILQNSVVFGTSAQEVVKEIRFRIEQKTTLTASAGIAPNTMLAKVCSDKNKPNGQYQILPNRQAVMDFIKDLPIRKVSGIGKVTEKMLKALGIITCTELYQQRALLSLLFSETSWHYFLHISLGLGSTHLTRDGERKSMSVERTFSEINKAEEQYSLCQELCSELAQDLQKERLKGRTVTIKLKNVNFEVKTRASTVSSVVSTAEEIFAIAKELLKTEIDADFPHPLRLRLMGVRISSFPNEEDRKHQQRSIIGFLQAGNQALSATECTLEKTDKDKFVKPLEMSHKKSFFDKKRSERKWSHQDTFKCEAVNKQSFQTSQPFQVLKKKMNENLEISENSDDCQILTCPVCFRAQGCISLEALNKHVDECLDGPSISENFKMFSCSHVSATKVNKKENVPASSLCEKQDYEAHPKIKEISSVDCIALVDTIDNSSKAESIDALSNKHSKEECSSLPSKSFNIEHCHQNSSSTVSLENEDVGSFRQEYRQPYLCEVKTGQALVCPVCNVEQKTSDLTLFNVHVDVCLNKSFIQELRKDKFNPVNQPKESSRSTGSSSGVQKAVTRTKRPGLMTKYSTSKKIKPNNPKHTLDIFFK
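First, compounds were pin-transferred onto 10 nM Pol kappa. After 15 min at room temperature, substrate was added to 50 nM final. Fluorescence was then measured kinetically at 0 and 10 min.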
Pol eta inh-1: qHTS for Inhibitors of Polymerase Eta; recombinant Pol eta, fluorescent DNA replication assay; Potency, µM (highest dose often 114 µM), for inactives: at the top dose activity change, negative = inhibition, most hits filed as inhibitors; 1.2% of 390,000 active; AID 588591, 2011; note: potency is the fitted concentration of half-maximal effect; % is set by controls: 0 for no effect and ±100 for the full control effect
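Pol eta at 10 nM preincubated with compounds 15 min at room temperature; reaction started with fluorescent substrate (50 nM final) and read kinetically at 0 and 10 min.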
FEN1 inhibitor: qHTS Assay for the Inhibitors of Human Flap endonuclease 1 (FEN1); Recombinant FEN1 flap cleavage, fluorescence, 15 min; P39748; Potency, µM (top dose mostly 114 µM), for the others: at the highest dose activity change, negative = inhibition, hits mostly inhibitors; 0.35% of 390,000 active; AID 588795, 2011; note: potency is the fitted concentration of half-maximal effect; % is set by controls: 0 for no effect and ±100 for the full control effect; nearly all actives have a fitted effect of over 65% in size
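FEN1 at 10 nM, compound pretreatment for 15 min (room temperature), 50 nM final substrate to initiate; endpoint reads at 0 and 15 min; DMSO-only plates used as vehicle background.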
Pol iota inh: qHTS for Inhibitors of Polymerase Iota; Pol iota fluorescent replication assay, 10 min; Potency, µM (doses to about 115 µM), without a hit: at the highest dose activity, negative = inhibition, actives largely listed as inhibitors; 1% of 390,000 active; note: potency is the fitted concentration of half-maximal effect
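Pol iota at 10 nM preincubated 15 min with compounds at room temperature; reaction started with fluorescent substrate, 50 nM final. Fluorescence read kinetically at 0 and 10 min; buffer-only wells as negative control.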
POLB inh: qHTS Assay for Inhibitors of DNA Polymerase Beta. Potency, µM (top dose mostly 114 µM), without a hit: top-dose activity change, negative = inhibition, usual class: inhibitors. P06746. 1.3% of 340,000 active. Pol beta primer extension/strand displacement, fluorescence kinetic; note: potency is the fitted concentration of half-maximal effect; % is set by controls: 0 for no effect and ±100 for the full control effect
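Pol beta (10 nM) and compounds were preincubated 15 min at room temperature, then 50 nM substrate (final) started primer extension/strand displacement. Reads were taken at 0 and 10 min; concentration-response data were fitted to a four-parameter Hill equation.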
GALK inh confirm: Confirmation Assay for Inhibitors of Human Galactokinase (GALK); shares compounds with Pol eta inh-1; Potency, µM (doses to about 115 µM), for the others: at the highest dose activity, negative = inhibition, hits mostly inhibitors; AID 2015, 2009; 70% of 150 active; purified GALK, Kinase-Glo ATP depletion luminescence
GALK redox cs: Confirmatory Assay for Inhibitors of Human Galactokinase (GALK): Phenol-HRP redox assay counterscreen; shares compounds with Pol eta inh-1; Phenol red-HRP H2O2 redox cycling, absorbance 600 nm; Potency, µM (top dose mostly 115 µM), for inactives: at the top dose activity change, negative = H2O2 signal, hits mostly inhibitors; 40% of 150 active
HEK293 tox: Secondary Assay for Inhibitors of Human Galactokinase (GALK): HEK-293 Cell Viability Assay; shares compounds with Pol eta inh-1; HEK-293 viability, ATP luminescence (CellTiter-Glo), 24/48 h; Potency, µM (series often up to 46.1 µM), for inactives: top-dose activity change, negative = cytotoxicity, actives largely listed as inhibitors; 10% of 170 active; AID 2547, 2010; note: potency is the fitted concentration of half-maximal effect; % is set by controls: 0 for no effect and ±100 for the full control effect
Pol kappa inh-2: qHTS for Inhibitors of Polymerase Kappa: Confirmatory Assay for Cherry-picked Compounds; shares compounds with Pol eta inh-1; AID 720501, 2013; 76% of 920 active; purified Pol-kappa, fluorescent strand-displacement substrate; Potency, µM, most hits filed as inhibitors; note: potency is the fitted concentration of half-maximal effect
Pol eta inh-2: qHTS for Inhibitors of Polymerase Eta: Confirmatory Assay for Cherry-picked Compounds. shares compounds with Pol eta inh-1. Pol eta primer extension, TAMRA/BHQ fluorescence, 10 min. Potency, µM, hits mostly inhibitors. 64% of 2,600 active. AID 720502, 2013; note: potency is the fitted concentration of half-maximal effect
* hit, by the source's call; ? = inconclusive; . = no result given; [ ] = dose if it differs, or a comment. A selection: hits, their analogues and other compounds. The true share with any hit is near 2.4%. Calls come from the whole dose curve; as a rule, active = well fitted curve in the direction sought with a large enough effect; inconclusive = small, poorly fitted or top-dose-only effect, or another doubt; inactive = no such curve, though single readings can be large; an effect the other way counts as inactive or inconclusive.

SMILES	WRN helicase inh	Pol kappa inh-1	Pol eta inh-1	FEN1 inhibitor	Pol iota inh	POLB inh	Pol eta inh-2	others
C=CCOc1ccccc1/C=c1\sc2nc(=O)c(C)nn2c1=O	?	50.1µM*	28.2µM*	-6.7%	10µM*	25.1µM*	21.3*	Pol kappa inh-2=37.7*
O=C(O)c1ccc(N/N=C/C2=C(N3CCOCC3)C(=C\c3ccccc3)/CC2)cc1	?	31.6µM*	50.1µM*	-20.4%	?	?	?
O=C(COC(=O)Cc1ccc(S(=O)(=O)N2CCOCC2)s1)NCCc1ccccc1	?	?	79.4µM*	1.0%	?	22.4µM*	?
N#Cc1c(NC(=O)c2ccc(Br)o2)n(-c2ccccc2)c2nc3ccccc3nc12	3.5%	-4.9%	35.5µM*	-17.7%	10µM*	-1.3%	.	GALK inh confirm=26.6µM*;GALK redox cs=5.3µM*;HEK293 tox=-12.0%
Cc1cccc(/C=C(\C(=O)O)c2ccc(S(=O)(=O)N3CCCC3)s2)c1	?	?	12.6µM*	0.8%	?	.	?	Pol kappa inh-2=33.6*
O=C(Nc1ccccc1)N1CCCC2(CCN(C(=O)c3cnccn3)CC2)C1	.	10.8%[60.1 µM]	.	.	.	.	.
Nc1ccc(Br)c2c1C(=O)c1ccccc1C2=O	-29.2%	-8.5%	?	?	?	?	.
Cc1onc(-c2ccccc2Cl)c1C(=O)NCc1ccco1	-22.2%[57.1 µM]	?	44.7µM*	-6.8%	?	28.2µM*	?
Cc1ccc(/C=C2/SC(=S)N(c3ccc(S(=O)(=O)Nc4nccs4)cc3)C2=O)cc1	?	?	39.8µM*	?	17.8µM*	?	75.7*
O=C(/C=C/c1ccco1)c1ccccc1O	5.3%[57.1 µM]	3.4%	-12.5%	8.6%	49.7%	1.9%	.
COCCCn1c(=O)/c(=C\c2ccccc2OC(C)C)s/c1=C(/C#N)C(=O)Nc1ccc(C(=O)O)cc1	?	-27.9%	?	?	?	1.1%	42.6*
CC1(C)S[C@@H]2[C@H](NC(=O)[C@H](N)c3ccc(O)cc3)C(=O)N2[C@H]1C(=O)O	.	50.1µM*	?	-15.3%	?	-0.2%	37.9*
CN(CC(=O)NCc1ccccc1)CC(=O)Nc1ccc(Cl)c(C(F)(F)F)c1	3.7%	0.5%	?	-4.9%	48.2%	.	.
Cc1cc(SCC(=O)N/N=C/c2ccc(O)c(O)c2)nc2ccccc12	79.4µM*	?	20µM*	?	50.1µM*	8.91µM*	37.9*
O=C1NN(c2ccc(Br)cc2)C(=O)/C1=C\c1ccc(O)cc1O	-18.9%	-38.2%	4.1%	-18.5%	?	3.4%	.	GALK inh confirm=47.3µM*;GALK redox cs=-3.5%;HEK293 tox=-3.7%
COc1cc2c(NC3CCN(C)CC3)nc(N3CCCN(C)CC3)nc2cc1OCCCC(C)C	.	-12.9%	.	?	-6.8%	.	.
Cc1nc(/N=C(\N)NC(=O)c2ccccc2)nc2ccccc12	-3.1%	-10.4%	-6.3%	4.5%	?	-11.4%	.
COCCNC(=O)C1(C(F)(F)F)C/C(=C\Cc2ccccc2)CCCO1 (centres undefined)	.	-14.4%	.	8.8%	-4.9%	.	.
O=[N+]([O-])c1ccc(Cl)c2c1C1C=CCC1C(c1ccccn1)N2 (centres undefined)	?	?	50.1µM*	-10.2%	?	35.5µM*	?
COc1ccc(CNC(=O)CCS(=O)(=O)c2ccc(Br)cc2)cc1	-4.7%[11.6 µM]	?	?	-3.7%	?	-29.8%	75.7*
Cc1ccc(C)c(NC(=O)C2CCCN2S(=O)(=O)c2ccc3c(c2)CCCC(=O)N3)c1 (centres undefined)	.	-13.9%	-7.0%	17.9%	14.1%	10.3%	.
Cn1cccc1C(=O)N1CCC[C@@]2(CCN(C(c3ccccc3)c3ccccc3)C2)C1	.	9.7%[60.1 µM]	.	.	.	.	.
O=C(O)c1cn[nH]c1-c1cccc([N+](=O)[O-])c1	?	?	20µM*	-14.5%	25.1µM*	-14.8%	67.5*
Cc1cc(NS(=O)(=O)c2ccc(NC(=O)/C=C/c3ccco3)cc2)nc(C)n1	?	79.4µM*	28.2µM*	-32.7%	?	-0.4%	33.8*
Cc1cc(C)nc(SCC(=O)NNS(=O)(=O)c2ccc(C#N)cc2)n1	?	?	12.6µM*	-19.6%	17.8µM*	.	75.7*	Pol kappa inh-2=?
SMILES	WRN helicase inh	Pol kappa inh-1	Pol eta inh-1	FEN1 inhibitor	Pol iota inh	POLB inh	Pol eta inh-2	others
O=C(O)c1cc([N+](=O)[O-])ccc1-c1ccc([N+](=O)[O-])cc1C(=O)O	-13.1%[11.6 µM]	.	20µM*	.	.	.	60.1*	Pol kappa inh-2=3.77*
COc1ccc(C(=O)C[n+]2cc(Br)cc(Br)c2)cc1	.	-8.7%	.	?	-11.1%	.	.
Cc1oc(C)c2c(=O)cc(-c3ccc4c(c3)OCO4)cc(OC(=O)c3ccccc3Br)c12	.	?	?	-15.7%	?	?	.
CCOc1cc(/C=C2/C(=N)N3C(=NC2=O)SN=C3S(C)(=O)=O)ccc1OS(=O)(=O)c1ccccc1	-27.4%	-8.9%	79.4µM*	-30.5%	?	?	.	GALK inh confirm=33.5µM*;GALK redox cs=-4.5%;HEK293 tox=8.9%
Cc1cccc(OCC(=O)Nc2sc3c(c2C#N)CCC3)c1	-2.7%	-8.0%	-11.3%	5.1%	11.8%	0.9%	.
CC(=O)N1CCc2cc(Br)cc(S(=O)(=O)NCCc3cccc(C)c3)c21	.	-9.9%[60.1 µM]	-7.7%	-4.3%	21.6%	6.4%	.
Cc1cc(C(=O)NCc2cc(C(=O)O)co2)co1	-16.3%	79.4µM*	20µM*	-7.2%	?	-7.0%	30.1*	Pol kappa inh-2=16.8*
